HTR5A inv ag: inverse agonist of human HTR5A in OPRM1-OPRD1 counter-screen; hit rate 0.083% among 340,000; HTR5A cell line, luminescence, inverse agonism; inhibition, % at 9.3 µM; AID 504634; in the data active = inhibition mostly above about 23%, no sharp cut-off; inactive = mostly below about 18%
Target sequence (P47898 whole entry, looked up): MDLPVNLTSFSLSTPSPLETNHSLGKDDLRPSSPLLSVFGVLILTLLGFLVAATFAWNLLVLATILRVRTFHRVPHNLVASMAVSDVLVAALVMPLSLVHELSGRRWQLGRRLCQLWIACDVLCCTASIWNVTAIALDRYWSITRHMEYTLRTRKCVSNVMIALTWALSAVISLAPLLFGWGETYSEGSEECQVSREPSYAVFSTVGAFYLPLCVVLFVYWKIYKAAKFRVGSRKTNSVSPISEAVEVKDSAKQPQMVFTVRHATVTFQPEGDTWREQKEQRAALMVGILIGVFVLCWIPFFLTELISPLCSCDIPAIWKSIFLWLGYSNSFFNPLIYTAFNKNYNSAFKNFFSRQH
OPRM1-OPRD1 ag: OPRM1-OPRD1 heterodimerization agonism. cells, luminescence. activation, % at 9.3 µM. P35372+P41143. AID 504326. hit rate 0.3% among 340,000
HTR5A ag: activates human HTR5A in OPRM1-OPRD1 agonist counter-screen; AID 504692; HTR5A agonist assay, luminescence, cell-based; activation, % at 9.3 µM; P47898; hit rate 0.61% among 340,000; in the data active = activation mostly above about 9.5%, no sharp cut-off; inactive = mostly below about 7.6%
MOR-DOR inv ag: inverse agonist of human OPRM1-OPRD1 heterodimerization; AID 504357; hit rate 0.21% among 340,000; inhibition, % at 9.3 µM; cell-based MOR-DOR heterodimer luminescence, inverse agonism; P35372+P41143; in the data active = inhibition above about 22%, passing the limit was not always enough
MOR-DOR ag conf: confirmation of human OPRM1-OPRD1 heterodimerization agonists. shares compounds with OPRM1-OPRD1 ag. cells, MOR-DOR heterodimerization, luminescence complementation. activation, % at 9.3 µM. hit rate 45% among 830
HTR5A ag counter: HTR5A agonism, opioid heterodimer counter-screen. hit rate 8% among 830. activation, % at 9.3 µM. shares compounds with OPRM1-OPRD1 ag. AID 504905. HTR5A agonist counterscreen, cell luminescence; in the data active = activation above about 17%
Numbers stand for hits; n = inactive. A selection: hits, their analogues and other compounds. The true share with any hit is near 1.1%. Cut-off read from the data, not from the text of the source, unless noted: active = activation above about 18%; inactive = the rest.

SMILES	HTR5A inv ag	OPRM1-OPRD1 ag	HTR5A ag	MOR-DOR inv ag	others
CCOc1cccc(C(=O)Nc2ccccc2C(=O)N2CCOCC2)c1	n	n	n	n
CC/C(=N\NC(=O)c1ccc(CN(C)S(=O)(=O)c2ccc(C)cc2)cc1)c1ccc(OC(F)F)cc1	n	31.2	n	n	MOR-DOR ag conf=n;HTR5A ag counter=n
O=C1NC(=Nc2ccccc2)S/C1=C\c1ccccc1	n	24	n	n	MOR-DOR ag conf=n;HTR5A ag counter=n
Cn1c(N)c(C(=O)COC(=O)Cc2ccc(Cl)c(Cl)c2)c(=O)n(C)c1=O	n	n	n	n
CCCC(NCC(O)COc1ccc(-c2ccccc2)cc1)c1ccccc1 (stereo not given)	n	22	n	n	MOR-DOR ag conf=n;HTR5A ag counter=n
CC(C)c1ccc(/C=C/C(=O)Nc2nc3ccc([N+](=O)[O-])cc3s2)cc1	n	n	n	n
O=C(c1cc(S(=O)(=O)N2CCCCC2)ccc1Cl)N1CCOCC1	n	n	n	n
Cc1cc(N2CCN(c3ccccc3)CC2)nc(NCc2ccccc2)n1	n	n	n	n
CN(C)C(CNC(=O)CCOc1ccccc1)c1ccco1 (stereo not given)	n	26.3	n	n	MOR-DOR ag conf=23.8;HTR5A ag counter=n
Cc1ccc(NC(=O)C2CCN(C(=O)OC(C)(C)C)CC2)cc1S(=O)(=O)N1CCCCC1	n	n	n	n
CCC(CC)c1nnc(NC(=O)CC(C)c2ccccc2)s1 (stereo not given)	n	n	12	n
CS(=O)(=O)c1ccc(Cl)c(C(=O)Nc2ccc3nc(N4CCOCC4)sc3c2)c1	n	n	n	n
CCC(CO)Oc1cc(NCc2ccc(C(F)(F)F)cc2)c2ncn(C(C)C)c2c1 (stereo not given)	n	n	n	n
CC1c2[nH]c3ccccc3c2C[C@H]2C(=O)N(CCCN(C)C)CC(=O)N12 (stereo not given in full)	n	n	n	n
COc1cc(NC(=O)c2cccc(C)c2)ccc1NC(=O)c1cc2ccccc2o1	n	30	n	n	MOR-DOR ag conf=49;HTR5A ag counter=n
O=C(COc1ccc(/C=N/NC(=O)c2cc3ccccc3o2)cc1Cl)Nc1ccccc1	n	41	n	n	MOR-DOR ag conf=n;HTR5A ag counter=n
CCOC(=O)N1CCN(c2c(NCCN(C)Cc3ccccc3)c(=O)c2=O)CC1	n	50.3	n	n	MOR-DOR ag conf=n;HTR5A ag counter=n
CCOC(=O)C1(CCc2ccccc2)CCN(Cc2ccc(OC)cc2)CC1	n	129	n	n	MOR-DOR ag conf=n;HTR5A ag counter=n
C=CC[C@@H](CC(=O)N(CCO)Cc1ccccc1)C(=O)N[C@@H](COC(=O)[C@H](CC=C)CC(=O)OC(C)(C)C)Cc1c[nH]c2ccccc12	n	25.7	n	n	MOR-DOR ag conf=n;HTR5A ag counter=n
C/C=C1\NC(=O)[C@H](C)NC(=O)[C@@H](NC(=O)[C@@H](Cc2ccc(O)cc2)NC(=O)[C@@H](NC(=O)/C(C)=C/C)C(C)C)[C@@H](C)OC(=O)[C@H](CCCCc2ccc(O)cc2)NC(=O)[C@@H](CCC(=O)O)NC1=O	n	n	n	n
CCOC(=O)N1C(=O)NC(=O)C1c1ccc(OC)cc1 (stereo not given)	n	n	n	n
COc1ccc(C(CNC(=O)Cc2cccs2)N(C)C)cc1 (stereo not given)	n	84.8	n	n	MOR-DOR ag conf=n;HTR5A ag counter=n
CCCN(C(=O)/C=C/c1ccc(S(=O)(=O)N(CC)CC)cc1)C1CCS(=O)(=O)C1 (stereo not given)	n	n	n	n
N#Cc1nc(NCC(F)F)nc(Nc2cc(F)cc(F)c2)n1	n	21	n	n	MOR-DOR ag conf=n;HTR5A ag counter=n
CCOC(=O)N1CCc2c(sc3nc4n(c(=O)c23)N=C(c2ccc(OC)cc2)CS4)C1	n	25.9	n	n	MOR-DOR ag conf=n;HTR5A ag counter=n
SMILES	HTR5A inv ag	OPRM1-OPRD1 ag	HTR5A ag	MOR-DOR inv ag	others
Cc1oc2c(c(=O)c1C)C(=O)CC(c1ccccc1)C2 (stereo not given)	n	n	n	n
COc1ccc(C2=C(C)C(N3CCN(C(=O)c4ccco4)CC3)=NS2(=O)=O)cc1	n	n	n	n
Cc1ccc(Nc2nc(N/N=C/c3c[nH]c4ccccc34)nc(N3CCOCC3)n2)cc1	n	19	n	n	MOR-DOR ag conf=n;HTR5A ag counter=n
CC(C)C(=O)N1CCN(c2ccccc2NC(=O)c2ccc3c(c2)OCCO3)CC1	n	n	n	n
CCc1cc(Cn2nc(-c3ccccc3)cc2C(=O)NCc2cccs2)on1	n	n	n	n
CCOc1ccc(-c2nnc(SCC(=O)Nc3ccc4c(c3)c3ccccc3n4CC)n2N)cc1	n	33	n	n	MOR-DOR ag conf=24;HTR5A ag counter=19
COc1ccc(Cn2nnnc2C(c2cc3cccc(C)c3[nH]c2=O)N2CCN(C)CC2)cc1 (stereo not given)	n	n	n	n
Cc1cc(N2CCN(C)CC2)ccc1NC(=O)c1ccc(-c2ccc(Cl)cc2)o1	n	26.2	n	n	MOR-DOR ag conf=44.5;HTR5A ag counter=n
Cc1ccc2c(C)c(C(=O)N(Cc3ccccc3)C3CCS(=O)(=O)C3)oc2c1 (stereo not given)	n	35	n	n	MOR-DOR ag conf=n;HTR5A ag counter=n
N#C/C(=C(/O)C(Cl)(Cl)Cl)c1nc2ccccc2[nH]1	n	21.2	n	n	MOR-DOR ag conf=n;HTR5A ag counter=n
O=C(CC1Sc2ccccc2NC1=O)NNc1cc(Cl)ccc1Cl (stereo not given)	n	n	n	n
O=C(N/N=C/c1ccc(Br)cc1)c1ccc(NC(=O)c2ccccc2)cc1	n	n	n	n
COc1ccc(CCN2CC(C(=O)OCC(=O)N(C)CC(=O)Nc3ccccc3Cl)CC2=O)cc1OC (stereo not given)	n	n	n	n
Cc1cc(Cl)ccc1OCCCC(=O)N/N=C/c1cccc([N+](=O)[O-])c1	n	21.3	n	n	MOR-DOR ag conf=n;HTR5A ag counter=n
COCCn1c(C)cc(C(=O)COC(=O)/C=C/c2ccc(OC)cc2OC)c1C	n	n	n	n
COc1cc(CC(NC(C)=O)C(=O)NC2CCN(c3nc(OC)nc(OC)n3)CC2)cc(OC)c1 (stereo not given)	n	n	n	n
CCCn1ncc(CN2CCC(n3nccc3NC(=O)CCc3ccccc3)CC2)c1C	n	223	n	n	MOR-DOR ag conf=n;HTR5A ag counter=n
O=C1C2CC=CCC2C(=O)N1Cc1nnc(-c2ccccc2Br)o1 (stereo not given)	n	n	n	n
N/C(=N\OC(=O)c1ccc2ccccc2c1)c1ccccc1Cl	n	22	29	n
CCOC(=O)c1c(C)[nH]c(C(=O)OCC(O)=C(C#N)c2nc3ccccc3[nH]2)c1C	n	37.5	12.8	n	MOR-DOR ag conf=31.2;HTR5A ag counter=n
Cc1cc2c(cc1C)C(=O)C(=O)N2	n	n	n	n
CN1CCN(c2ccc(NC(=O)c3ccc(-c4ccccc4F)o3)cc2)CC1	n	158.2	n	n	MOR-DOR ag conf=248.6;HTR5A ag counter=n
COC(=O)c1[nH]c2ccc(F)cc2c1NC(=O)Nc1ccc(OC)cc1	n	23	n	n	MOR-DOR ag conf=n;HTR5A ag counter=n
NC1=NC2(CCN(Cc3ccccc3)CC2)n2c(nc3ccccc32)N1	n	49.7	n	n	MOR-DOR ag conf=27.8;HTR5A ag counter=n
O=C(Nc1cccc(-c2cnc3ccccc3n2)c1)c1cccc(NC(=O)c2ccco2)c1	n	51	14	n
SMILES	HTR5A inv ag	OPRM1-OPRD1 ag	HTR5A ag	MOR-DOR inv ag	others
Clc1ccc(C2Nc3cccc4cccc(c34)N2)cc1	n	n	15	n
O=C(COc1ccc(/C=N/NC(=O)c2cc3ccccc3o2)cc1Br)Nc1ccccc1	n	45	n	n	MOR-DOR ag conf=41;HTR5A ag counter=n
CCNC(=O)c1cccc(NC(=O)c2cc(C3CC3)nc3c2cnn3C(C)C)c1	n	n	n	n
N#C/C(=C(/O)COC(=O)COc1cccc(Br)c1)c1nc2ccccc2[nH]1	n	26.1	n	n	MOR-DOR ag conf=n;HTR5A ag counter=n
O=C(NCC(c1ccco1)N1CCc2ccccc2C1)C(=O)Nc1cc(F)ccc1F (stereo not given)	n	n	n	n
CCC(=O)OCCNc1cc(SCCC(=O)OC)c2nonc2c1[N+](=O)[O-]	n	n	n	n
Cc1ccc(CNC(=O)CN(C)C2=NS(=O)(=O)c3ccccc32)cc1	n	n	n	n
